From PubChem BioAssay (Tox21)
Inconclusive results are not listed. Active and inactive are the calls of the source. Unless noted, the call rests on the fitted dose curve; in most records, active means well fitted curve in the direction sought with a large enough effect in the repeat runs; inconclusive means weak or mixed curves; inactive means flat fitted curve, though single readings scatter.

Experiments:
[1] = qHTS assay to test for compound auto fluorescence at 535 nm (green) in HEK293 cells (AID 720680)
[2] = qHTS assay to test for compound auto fluorescence at 460 nm (blue) in HEK293 cell free culture (AID 720681)
Method in brief: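 Compounds were added to cell-free DMEM with 10% FBS and fluorescence read directly. The blue channel used 405 nm excitation and 460 nm emission, with triamterene as the reference fluorophore.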

[3] = qHTS assay to test for compound auto fluorescence at 535 nm (green) in HEK293 cell free culture (AID 720682)
Method in brief: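 Compounds were pin-transferred into cell-free DMEM with 10% FBS, and green fluorescence was read at excitation 485 nm and emission 535 nm. Intensities were expressed as fluorescein-equivalent values.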

[4] = qHTS assay to test for compound auto fluorescence at 590 nm (red) in HEK293 cell free culture (AID 720683)
Method in brief: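 Cell-free wells of DMEM with 10% FBS received compound, and intrinsic fluorescence was read at excitation/emission 540/590 nm. Values expressed as equivalence to Rose Bengal sodium.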

[5] = qHTS assay to test for compound auto fluorescence at 590 nm (red) in HepG2 cell free culture (AID 720684)
Method in brief: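 Auto fluorescence equivalency versus Rose Bengal sodium, red channel Ex/Em 540/590 nm; compounds in cell-free MEM/10% FBS; DMSO vehicle control.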

[6] = qHTS assay to test for compound auto fluorescence at 460 nm (blue) in HepG2 cell free culture (AID 720685)
Method in brief: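 Cell-free plates of MEM plus 10% FBS received 23 nL compound or DMSO vehicle; blue-channel (405/460 nm) intensity scored against triamterene as reference fluorophore.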

[7] = qHTS assay to test for compound auto fluorescence at 535 nm (green) in HepG2 cell free culture (AID 720686)
[8] = qHTS assay to test for compound auto fluorescence at 460 nm (blue) in HepG2 cells (AID 720687)
Method in brief: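 HepG2 cells in MEM with 10% FBS, attached overnight at 37 C, were exposed to compound or DMSO for 1 hr at 37 C, 5% CO2. Blue fluorescence was read at 405/460 nm, with triamterene as reference fluorophore.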

[9] = target: Glucocorticoid receptor (Homo sapiens) (UniProt P04150); test: qHTS assay to identify small molecule agonists of the glucocorticoid receptor (GR) signaling pathway (AID 720691; active means well fitted activation curve with a large enough effect in the signal ratio in the repeat runs, not every such curve was filed as active; the % refers to the signal ratio)
Sequence of Glucocorticoid receptor (Homo sapiens) (P04150 whole entry, looked up): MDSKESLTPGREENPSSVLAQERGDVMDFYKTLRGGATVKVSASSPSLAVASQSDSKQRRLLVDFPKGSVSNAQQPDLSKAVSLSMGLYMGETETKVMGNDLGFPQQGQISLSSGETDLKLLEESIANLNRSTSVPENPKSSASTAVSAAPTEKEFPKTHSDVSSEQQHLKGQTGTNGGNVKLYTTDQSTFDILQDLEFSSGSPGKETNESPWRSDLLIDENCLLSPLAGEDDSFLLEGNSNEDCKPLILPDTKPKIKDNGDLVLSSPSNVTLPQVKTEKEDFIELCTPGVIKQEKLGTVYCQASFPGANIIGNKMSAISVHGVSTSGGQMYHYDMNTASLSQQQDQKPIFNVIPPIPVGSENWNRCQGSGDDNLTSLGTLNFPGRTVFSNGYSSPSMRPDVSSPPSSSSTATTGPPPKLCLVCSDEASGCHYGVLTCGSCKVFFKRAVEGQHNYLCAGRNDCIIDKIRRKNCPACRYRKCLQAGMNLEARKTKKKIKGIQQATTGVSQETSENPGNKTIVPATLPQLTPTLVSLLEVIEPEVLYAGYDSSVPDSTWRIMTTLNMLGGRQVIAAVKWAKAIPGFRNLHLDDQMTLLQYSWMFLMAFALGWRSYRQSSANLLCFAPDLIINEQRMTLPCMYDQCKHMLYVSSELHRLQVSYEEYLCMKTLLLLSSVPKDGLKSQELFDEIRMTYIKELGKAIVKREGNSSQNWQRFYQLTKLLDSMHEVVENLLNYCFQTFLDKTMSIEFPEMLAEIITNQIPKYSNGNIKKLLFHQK
Method in brief: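 Agonist-mode qHTS in HeLa cells stably expressing a glucocorticoid-response-element beta-lactamase reporter. Fluorescence intensity read with FRET substrate (2 h, room temperature) after 18 h compound treatment at 37 C.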

[10] = target: Glucocorticoid receptor (Homo sapiens) (UniProt P04150); test: qHTS assay to identify small molecule antagonists of the glucocorticoid receptor (GR) signaling pathway (AID 720692; active means well fitted inhibition curve with a large enough effect in the signal ratio in the repeat runs, not every such curve was filed as active; the % refers to the signal ratio)
Method in brief: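 Inhibition of dexamethasone-driven (5 nM final) beta-lactamase expression was measured in GRE-reporter HeLa cells over 18 h at 37C. Fluorescence was read after 2 h with the B/G FRET substrate at room temperature.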
On the % scale 0 is the no-effect control and ±100 the full control effect.

CO[Si](CCCS)(OC)OC
inactive: outcome [1] | outcome [2] | outcome [3] | outcome [4] | outcome [5] | outcome [6] | outcome [7] | outcome [8] | Potency [9] | outcome [10]

O=C(O)CCNC(=O)c1ccccc1
inactive: outcome [1] | outcome [2] | outcome [3] | outcome [4] | outcome [5] | outcome [6] | outcome [7] | outcome [8] | Potency [9] | outcome [10]

COc1ccc(N=Nc2cc(C)c(N=Nc3ccc(S(=O)(=O)O)cc3)cc2OC)cc1
inactive: outcome [1] | outcome [2] | outcome [3] | outcome [4] | outcome [5] | outcome [6] | outcome [7] | outcome [8] | Potency [9] | outcome [10]

NCCc1ccn[nH]1
inactive: fluorescence, % of fluorescein [1] -0.0168% [at 18.6 µM] | fluorescence, % of fluorescent control [2] -0.0158% [at 18.6 µM] | activity change [3] 0.0838% [at 18.6 µM] | fluorescence, % of fluorescent control [4] -0.0073% [at 18.6 µM] | fluorescence, % of Rose Bengal [5] 0.001% [at 18.6 µM] | fluorescence, % of fluorescent control [6] -0.0614% [at 18.6 µM] | fluorescence, % of fluorescein control [7] -0.0021% [at 18.6 µM] | fluorescence, % of fluorescent control [8] -0.0013% [at 18.6 µM] | outcome [10]

CCCCC/C=C/CC(=O)OC
inactive: outcome [1] | outcome [2] | outcome [3] | outcome [4] | outcome [5] | outcome [6] | outcome [7] | outcome [8] | Potency [9] | outcome [10]

O=C(COCCOCCOCC(=O)Nc1c(I)cc(I)c(C(=O)O)c1I)Nc1c(I)cc(I)c(C(=O)O)c1I
inactive: outcome [1] | outcome [2] | outcome [3] | outcome [4] | outcome [5] | outcome [6] | outcome [7] | outcome [8] | Potency [9] | outcome [10]

CC(=O)OC(C)c1ccccc1 (stereo not drawn)
inactive: outcome [1] | outcome [2] | outcome [3] | outcome [4] | outcome [5] | outcome [6] | outcome [7] | outcome [8] | outcome [10]
